# Laboratory results: publication PMC5700166
# Target: T1, GST-Co-NF-kB (Capsaspora owczarzaki, UniProt F1ARL5 200-546)
# T1 sequence: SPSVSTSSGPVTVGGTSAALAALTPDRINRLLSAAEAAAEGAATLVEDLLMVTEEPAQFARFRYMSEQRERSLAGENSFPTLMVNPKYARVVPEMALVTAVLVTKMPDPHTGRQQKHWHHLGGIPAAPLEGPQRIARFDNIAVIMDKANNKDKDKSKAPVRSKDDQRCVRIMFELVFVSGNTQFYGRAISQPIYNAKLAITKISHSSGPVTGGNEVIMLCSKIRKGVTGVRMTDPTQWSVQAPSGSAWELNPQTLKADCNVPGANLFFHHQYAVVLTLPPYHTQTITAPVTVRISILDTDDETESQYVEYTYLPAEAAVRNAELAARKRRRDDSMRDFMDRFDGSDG
# Test: protein-binding microarray (PBM); PBM: ~300 nM protein, 6 mM HEPES pH 7.8, 80 mM KCl, 0.5 mM EDTA, 0.5 mM EGTA, 6% glycerol, 35 ng/ul poly-dIdC, 1% milk, 1 h, room temperature; Ap Aiptasia and Nv Nematostella (sea anemones) / Co Capsaspora / Aq Amphimedon (sponge) / Dm Drosophila / Hu human; RHD is the Rel homology domain; high values mean tight binding
# Conditions: dsDNA, one strand shown
row,Sequence,binding signal [z-score]
1,CCGATTAACATCACAAATTTTCCTGATGTTAATCGGGTCTTGATTCGCTTGACGCTGCTG,1.2
2,CCGATTAACATCACCCTACAAGTTGATGTTAATCGGGTCTTGATTCGCTTGACGCTGCTG,3.08
3,CCGATTAACATCAGGTCACCCCATGATGTTAATCGGGTCTTGATTCGCTTGACGCTGCTG,2.51
4,CCGATTAACATCACCCACGAGGGTGATGTTAATCGGGTCTTGATTCGCTTGACGCTGCTG,1.35
5,CCGATTAACATCACCCAAAGTTTTGATGTTAATCGGGTCTTGATTCGCTTGACGCTGCTG,1.24
6,CCGATTAACATCACGGTGTGGGTTGATGTTAATCGGGTCTTGATTCGCTTGACGCTGCTG,1.37
7,CCGATTAACATCATCGCGGGTAGTGATGTTAATCGGGTCTTGATTCGCTTGACGCTGCTG,1.37
8,CCGATTAACATCACCAAGTATAGTGATGTTAATCGGGTCTTGATTCGCTTGACGCTGCTG,1.42
9,CCGATTAACATCAGGAAAAAAACTGATGTTAATCGGGTCTTGATTCGCTTGACGCTGCTG,1.06
10,CCGATTAACATCAAGGGTGGAAATGATGTTAATCGGGTCTTGATTCGCTTGACGCTGCTG,1.66
11,CCGATTAACATCACAATAACGGGTGATGTTAATCGGGTCTTGATTCGCTTGACGCTGCTG,1.26
12,CCGATTAACATCACCCGCTTTATTGATGTTAATCGGGTCTTGATTCGCTTGACGCTGCTG,1.23
13,CCGATTAACATCAGGGTGTAGTTTGATGTTAATCGGGTCTTGATTCGCTTGACGCTGCTG,1.14
14,CCGATTAACATCAGATACCAGGGTGATGTTAATCGGGTCTTGATTCGCTTGACGCTGCTG,1.09
15,CCGATTAACATCAGCCATATTTGTGATGTTAATCGGGTCTTGATTCGCTTGACGCTGCTG,1.13
16,CCGATTAACATCACCCATTTCCGTGATGTTAATCGGGTCTTGATTCGCTTGACGCTGCTG,1.41
17,CCGATTAACATCAATGTCGGTGGTGATGTTAATCGGGTCTTGATTCGCTTGACGCTGCTG,1.2
18,CCGATTAACATCAGGGCAAAAAATGATGTTAATCGGGTCTTGATTCGCTTGACGCTGCTG,1.84
19,CCGATTAACATCATACCTCCCGTTGATGTTAATCGGGTCTTGATTCGCTTGACGCTGCTG,1.01
20,CCGATTAACATCAGTAGGTGAAGTGATGTTAATCGGGTCTTGATTCGCTTGACGCTGCTG,1.02
21,CCGATTAACATCAATTTTTGCCCTGATGTTAATCGGGTCTTGATTCGCTTGACGCTGCTG,1.72
22,CCGATTAACATCAGGGAGCGGTTTGATGTTAATCGGGTCTTGATTCGCTTGACGCTGCTG,1.07
23,CCGATTAACATCACCCACGACGATGATGTTAATCGGGTCTTGATTCGCTTGACGCTGCTG,1.01

# Target: T2, GST-Dm-Relish (Drosophila melanogaster, UniProt Q94527 99-473)
# T2 sequence: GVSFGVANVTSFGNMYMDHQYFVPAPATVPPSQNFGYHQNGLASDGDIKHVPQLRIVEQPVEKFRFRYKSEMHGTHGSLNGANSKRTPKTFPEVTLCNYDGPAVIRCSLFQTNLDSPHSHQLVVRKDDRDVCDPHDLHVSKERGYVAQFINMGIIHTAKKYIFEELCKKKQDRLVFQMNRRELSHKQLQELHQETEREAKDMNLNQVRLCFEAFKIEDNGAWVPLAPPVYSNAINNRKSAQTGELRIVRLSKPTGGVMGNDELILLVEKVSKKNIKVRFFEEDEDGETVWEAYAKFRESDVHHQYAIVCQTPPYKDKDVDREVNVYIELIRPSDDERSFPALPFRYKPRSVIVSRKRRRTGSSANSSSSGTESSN
# Test: as above
# Conditions: dsDNA, one strand shown
row,Sequence,binding signal [z-score]
1,CCGATTAACATCACAAATTTTCCTGATGTTAATCGGGTCTTGATTCGCTTGACGCTGCTG,2.01
2,CCGATTAACATCACAGGAAATCCTGATGTTAATCGGGTCTTGATTCGCTTGACGCTGCTG,1.25
3,CCGATTAACATCAATGGATTTCCTGATGTTAATCGGGTCTTGATTCGCTTGACGCTGCTG,1.12
4,CCGATTAACATCACCCACGAGGGTGATGTTAATCGGGTCTTGATTCGCTTGACGCTGCTG,1.29
5,CCGATTAACATCAAAAATTCCATTGATGTTAATCGGGTCTTGATTCGCTTGACGCTGCTG,1.66
6,CCGATTAACATCAAGTGAATTCCTGATGTTAATCGGGTCTTGATTCGCTTGACGCTGCTG,3.49
7,CCGATTAACATCACGTATTTTCCTGATGTTAATCGGGTCTTGATTCGCTTGACGCTGCTG,1.2
8,CCGATTAACATCATGTGGTTCTCTGATGTTAATCGGGTCTTGATTCGCTTGACGCTGCTG,1.1
9,CCGATTAACATCACGTTCTTTCCTGATGTTAATCGGGTCTTGATTCGCTTGACGCTGCTG,2.3
10,CCGATTAACATCAGGAATTTATATGATGTTAATCGGGTCTTGATTCGCTTGACGCTGCTG,1
11,CCGATTAACATCAGGAAAAAAACTGATGTTAATCGGGTCTTGATTCGCTTGACGCTGCTG,1.23
12,CCGATTAACATCAGTAGTTTCCATGATGTTAATCGGGTCTTGATTCGCTTGACGCTGCTG,1.79
13,CCGATTAACATCAGAATTTCCTATGATGTTAATCGGGTCTTGATTCGCTTGACGCTGCTG,1.23
14,CCGATTAACATCACAATAACGGGTGATGTTAATCGGGTCTTGATTCGCTTGACGCTGCTG,1.63
15,CCGATTAACATCAGGGTGTAGTTTGATGTTAATCGGGTCTTGATTCGCTTGACGCTGCTG,1.07
16,CCGATTAACATCACCCATTTCCGTGATGTTAATCGGGTCTTGATTCGCTTGACGCTGCTG,1.34
17,CCGATTAACATCAGCATCCACGGTGATGTTAATCGGGTCTTGATTCGCTTGACGCTGCTG,1.01
18,CCGATTAACATCACGGAATGTACTGATGTTAATCGGGTCTTGATTCGCTTGACGCTGCTG,1.8
19,CCGATTAACATCAGCGTGACTTTTGATGTTAATCGGGTCTTGATTCGCTTGACGCTGCTG,1.47
20,CCGATTAACATCAGAGTAATTCCTGATGTTAATCGGGTCTTGATTCGCTTGACGCTGCTG,2.26
21,CCGATTAACATCACGGAATTCACTGATGTTAATCGGGTCTTGATTCGCTTGACGCTGCTG,2.4
22,CCGATTAACATCACCCACGACGATGATGTTAATCGGGTCTTGATTCGCTTGACGCTGCTG,1.04
23,CCGATTAACATCAGTGAACCACATGATGTTAATCGGGTCTTGATTCGCTTGACGCTGCTG,5.69
24,CCGATTAACATCAGTGGTTACCATGATGTTAATCGGGTCTTGATTCGCTTGACGCTGCTG,2.13
